KB-V1 cytotox – KB-V1 MDR subline cytotoxicity. KB-V1 MDR cells viability, CellTiter-Glo, 72 h. 400,000 tested, 3.4% active. AID 1347076. Potency, µM (titrated, usually from 46.1 µM), usual class: cytotoxic; also: % is scaled to controls: 0 for no effect and ±100 for the full control effect; nearly all actives have a fitted effect of over 60% in size
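Luminescent ATP read-out (CellTiter-Glo, 10 min) measures survival of drug-selected KB-V1 MDR cells after 72 h, 37 degrees C compound exposure. Medium: phenol-red-free DMEM, 10% FBS. Values from fitted concentration-response curves.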
HT1080 IDH1KD tx – HT-1080 IDH1 knockdown cell toxicity (counter line). Potency, µM (titrated, usually from 46.1 µM), for the others: top-dose activity, negative = toxicity, usual class: cytotoxic. 360,000 tested, 2% active. HT-1080 IDH1 knockdown viability, ATP luminescence, 48 h;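 also: 0% = DMSO wells and -100% = cell-free medium wells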
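Luminescent ATP read-out (CellTiter-Glo, 10 min at room temperature) after 48 h compound exposure at 37 °C gave viability of IDH1-knockdown HT-1080 cells. Activity was normalised to DMSO and cell-free wells, then fitted as concentration-response curves.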
HT1080NT lethal – kills 2HG-producing HT-1080-NT fibrosarcoma cells; HT-1080-NT fibrosarcoma viability, CellTiter-Glo ATP luminescence, 48 h; Potency, µM (doses to about 46.1 µM), for inactives: top-dose activity, negative = less viability, hits mostly cytotoxic; 360,000 tested, 1.6% active; AID 686970;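 also: NT is the 2HG producing partner of a matched IDH1 knockdown line; 0% = DMSO-treated cells and -100% = media-only wells without cells; nearly all actives have a fitted effect of over 55% in size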
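Toxicity toward the 2HG-producing NT line was scored as %Activity, normalised to DMSO and no-cell wells, from CellTiter-Glo luminescence after 48 hours' treatment.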
HepG2 tox-1 – kills HepG2 cells in TGF-b inhibitor counter-screen | AID 588856 | 410,000 tested, 0.76% active | HepG2 CAGA-GFP viability, ATP luminescence, 18 h | Potency, µM (titrated, usually from 46.1 µM), without a hit: top-dose activity change, negative = cytotoxicity, usual class: cytotoxic
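HepG2 CAGA-GFP cells (1000/well, DMEM with 1% FBS) received compound, then TGF-beta at 500 pg/mL final, and were incubated 18 hours at 37 degrees C. Viability was read by CellTiter-Glo luminescence. Media-only wells were set as complete cell-killing and DMSO as no toxicity.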
TGFb SMAD3 inh – TGF-b pathway inhibition; HepG2 CAGA-GFP TGF-b/SMAD3 reporter, GFP fluorescence, 18 h; TGF-beta stimulated, 500 pg/mL final; Potency, µM (doses to about 46.1 µM), for the others: at the highest dose activity, negative = inhibition, most hits filed as inhibitors; 410,000 tested, 1.2% active; AID 588855; also: % is scaled to controls: 0 for no effect and ±100 for the full control effect; nearly all actives have a fitted effect of over 65% in size
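Using HEPG2 CAGA-GFP reporter cells at 1000 cells/well, we pinned test compounds, stimulated with recombinant TGF-beta (500 pg/mL final) and measured total well GFP after 18 h.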
KB-3-1 tox – kills parental KB-3-1 adenocarcinoma cells; AID 1347075; Potency, µM (series often up to 46.1 µM), actives largely listed as cytotoxic; 400,000 tested, 1.4% active; KB-3-1 viability, CellTiter-Glo ATP luminescence, 72 h; also: % is scaled to controls: 0 for no effect and ±100 for the full control effect; nearly all actives have a fitted effect of over 60% in size
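72 h, 37 °C compound treatment of KB-3-1 parental cells; CellTiter-Glo added, 10 min, luminescence read. Data corrected against DMSO-only plates and normalized before curve fitting.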
TGFb confirm – confirmation of TGF-b signaling inhibitors in HepG2 reporter cells; HepG2 CAGA-GFP TGF-b reporter, GFP fluorescence, 18 h; cells stimulated with TGF-beta, 500 pg/mL; 1,600 tested, 63% active; Potency, µM (series often up to 46.1 µM), for inactives: at the highest dose activity, negative = inhibition, usual class: inhibitors; shares compounds with TGFb SMAD3 inh; also: % is scaled to controls: 0 for no effect and ±100 for the full control effect; nearly all actives have a fitted effect of over 65% in size
HepG2 tox-2 – HepG2 cytotoxicity, TGF-b inhibitor counterscreen | shares compounds with TGFb SMAD3 inh | HepG2 CAGA-GFP viability, ATP luminescence, 18 h; cells stimulated with TGF-beta, 500 pg/mL | Potency, µM (top dose mostly 46.1 µM), without a hit: top-dose activity, negative = cytotoxicity, hits mostly inhibitors | 1,600 tested, 27% active | AID 720535; also: % is scaled to controls: 0 for no effect and ±100 for the full control effect; nearly all actives have a fitted effect of over 70% in size
CCL64 TGFb inh – TGF-b inhibition, CCL64 orthogonal assay; Potency, µM (highest dose often 46.1 µM), inactives show at the top dose activity, negative = inhibition, most hits filed as inhibitors; CCL64 CAGA-GFP reporter, TGF-b stimulated, GFP fluorescence, 18 h; shares compounds with TGFb SMAD3 inh; 1,600 tested, 41% active; also: nearly all actives have a fitted effect of over 65% in size
TGFb COP inh – validation of TGF-b inhibitors in HepG2 COP promoter reporter. shares compounds with TGFb SMAD3 inh. HepG2 COP-GFP TGF-b reporter, GFP fluorescence, 18 h; cells stimulated by added recombinant TGF-beta. Potency, µM (series often up to 46.1 µM), without a hit: top-dose activity, negative = inhibition, actives largely listed as inhibitors. 1,600 tested, 3% active. AID 720537; also: nearly all actives have a fitted effect of over 70% in size
Starred values were filed as active, the others as inactive; i = inactive; u = inconclusive; x = no result shown; ! = repeats disagree; [ ] = remark or other dose. Rows were chosen to be rich in hits. Some 6.6% of all compounds tested hit in one or more screens of this group. Calls follow the shape of the dose curve; as a rule, active = well fitted curve in the direction sought with a large enough effect; inconclusive = small, poorly fitted or top-dose-only effect, or another doubt; inactive = no such curve, though single readings can be large; an effect the other way counts as inactive or inconclusive. Potency is read from the fitted curve at half-maximal effect.

SMILES	KB-V1 cytotox	HT1080 IDH1KD tx	HT1080NT lethal	HepG2 tox-1	TGFb SMAD3 inh	KB-3-1 tox	TGFb confirm	HepG2 tox-2	CCL64 TGFb inh	TGFb COP inh
Cc1ccc(NC(=O)CCN2CCN(C/C=C/c3ccccc3)CC2)cc1	i	-26%	-25%	-33%	11%	i	x	x	x	x
COc1cccc(NC(=O)C(NCCC(C)C)c2ccccc2)c1 (stereo not drawn)	i	-9%	-2%	-31%	13µM*	i	u	-5%	-28%	-6%
COc1cccc(-c2cc(C(=O)Nc3ccc4c(c3)OCO4)no2)c1	u	-12%	-9%	-4%	5%	i	x	x	x	x
O=C(C1CCC(=O)N(C2CCCCCC2)C1)N1CCN(c2ccccc2Cl)CC1 (stereo not drawn)	u	1%	u	-86%	7.1µM*	i	-29%	-20%	u	0%
Cc1ccc(NC(=O)CSC2=Nc3ccccc3C3=NC(Cc4ccccc4)C(=O)N23)cc1C (stereo not drawn)	i	x	x	-18%	7%	i	x	x	x	x
Cc1cc(C)nc(Nc2ccc(O)cc2)n1	i	4%	9%	0%	0%	i	x	x	x	x
Cc1ccc(C(=O)Nc2ccccc2Oc2ccccc2)cc1[N+](=O)[O-]	u	-1%	-17%	-29%	15%	i	x	x	x	x
CCOc1ccc(-c2cc3cc(OC)c(OC)cc3c(C)n2)cc1	i	6%	20%	-2%	24%	i	x	x	x	x
COCCN(C(=O)Cc1cccs1)C(C(=O)NCc1ccc(OC)cc1)c1ccc(C)cc1 (stereo not drawn)	u	2%	0%	6%	-2%	i	x	x	x	x
COc1ccc(C(=O)C(CN2CCOCC2)c2ccccc2)cc1F (stereo not drawn)	u	12µM*	u	-104%	4µM*	u	u	15µM*	7.3µM*	17%
CC(C)(C)N(NC(=O)c1ccccc1)C(=O)c1ccc(C(=O)N(NC(=O)c2ccccc2)C(C)(C)C)cc1	i	0%	7%	13%	4%	i	x	x	x	x
Cc1ccc(CNS(=O)(=O)c2ccc(-c3cnc(C4CC4)o3)cc2)cc1	i	3%	0%	-6%	u	i	x	x	x	x
CCCc1cc(-c2[nH]ncc2-c2ccc(C(=O)OCC)o2)c(O)cc1O	u	u	u	20µM*	10µM*	i	-14%	7%	u	1%
COC(=O)c1c(NC(=O)C2SC(=NC3CCCCC3)C(C(N)=O)=C2N)sc2c1CCCC2 (stereo not drawn)	i	5%	5%	-33%	-1%	i	x	x	x	x
O=[N+]([O-])c1c(Nc2cccc(O)c2)cc(Cl)c2nonc12	u	8.2µM*	5.2µM*	3.5µM*	3.5µM*	18µM*	2.9µM*	3.3µM*	2.9µM*	4.6µM*
CC(C(=O)Nc1ccccc1C(F)(F)F)n1nnc2sc3c(c2c1=O)CCCC3 (stereo not drawn)	i	x	x	-15%	-30%	i	x	x	x	x
CCN(CC)S(=O)(=O)c1ccc(C)c(NC(=O)CSc2nc3ccccc3[nH]2)c1	u	-15%	-9%	-24%	-25%	i	x	x	x	x
COc1cc(OC)c2c(c1)C(=O)OC2c1cc(OC)c(OC)cc1C (stereo not drawn)	i	x	x	-2%	-17%	i	x	x	x	x
COCCNC(=O)c1ccc2c(Cl)c3c(nc2c1)CCC3	i	8%	11%	0%	21%	i	x	x	x	x
Cc1ccc(-n2ncc(C(=O)NCCc3c[nH]c4ccccc34)c2C2CCN(C(=O)OC(C)(C)C)CC2)cc1C	u	x	x	-24%	u	i	x	x	x	x
Nc1nc(N)c2c(ccc3c2ccn3Cc2cccc([N+](=O)[O-])c2)n1	1.8µM*	0.15µM*	0.018µM*	-98%	3.5µM*	0.58µM*	4.6µM*	0.29µM*	u	13µM*
NNc1nc(Nc2ccccc2)nc(Nc2ccccc2)n1	i	u	-28%	-9%	-1%	i	x	x	x	x
Cc1cccc(N2CCN(C(=O)c3c(C)nn(Cc4ccccc4Cl)c3C)CC2)c1C	u	u	u	-24%	20µM*	i	10µM*	u	u	24%
CCOC(=O)C1CCN(C(=O)c2c(C)oc3c2C(=O)c2ccccc2C3=O)CC1	18µM*	-15%	-6%	2.8µM*	4.5µM*	u	2.1µM*	5.2µM*	7.3µM*	5.8µM*
O=C1N[C@@H](c2ccccc2)COC(=O)[C@@H](Cc2ccc(F)cc2)CC/C=C/C[C@@H]1CC(=O)N(CCO)Cc1ccccc1	i	u	u	0%	u	i	15µM*	-21%	u	25%
CN(Cc1ccccc1)C(=O)c1[nH]cnc1C(=O)Nc1cccc(Cl)c1	i	-1%	2%	-19%	u	i	u	u	-8%	-1%
CCC(C)NC(=O)Nc1ccc(Br)cc1 (stereo not drawn)	i	3%	-2%	-15%	-15%	i	x	x	x	x
Cc1ccc(CNC(=O)CCc2nc3cccnc3n2Cc2ccccc2)cc1	i	x	x	-19%	-3%	i	x	x	x	x
CCCC/C=C/[C@H](c1ccccc1)[C@H](CO)Cc1ccccc1	x	x	x	-25%	-24%	x	x	x	x	x
COc1cc(C2CC(=O)C3=C(C2)Nc2ncnn2C3c2cccs2)cc(OC)c1OC (stereo not drawn)	i	-15%	u	-26%	16%	i	x	x	x	x

Compound activity: PubChem BioAssay, National Center for Advancing Translational Sciences (NCATS)
